From PubChem BioAssay (NCATS)
Inconclusive results are not listed. Active and inactive are the calls of the source. Calls follow the shape of the dose curve; as a rule, active = well fitted curve in the direction sought with a large enough effect; inconclusive = small, poorly fitted or top-dose-only effect, or another doubt; inactive = no such curve, though single readings can be large; an effect the other way counts as inactive or inconclusive.

How the values were obtained:
[1] = qHTS of pediatric cancer cell lines to identify multiple opportunities for drug repurposing: Confirmatory screen for A673 cells (AID 1347110);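 also: cells exposed to compound for 48 h before the viability read; nearly all actives have a fitted effect of over 65% in size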
Summary of the method: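 Forty-eight-hour viability assay. Follow-up compounds ran at 11-point dilutions; positive control bortezomib at 2.3 uM final, neutral control DMSO.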

[2] = qHTS of pediatric cancer cell lines to identify multiple opportunities for drug repurposing: Confirmatory screen for SK-N-MC cells (AID 1347111);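 also: cells exposed to compound for 48 h before the readout; nearly all actives have a fitted effect of over 70% in size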
Summary of the method: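 Seed 500-1,000 cells/well; rest 5 h at 37 degrees C. Pin-transfer compounds, 11-point titration. Incubate 48 h. Add CellTiter-Glo, 15 min RT, read luminescence.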

[3] = qHTS of pediatric cancer cell lines to identify multiple opportunities for drug repurposing: Confirmatory screen for BT-12 cells (AID 1347112);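 also: viability read after 48 h of compound exposure; nearly all actives have a fitted effect of over 55% in size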
Summary of the method: (§1)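 Cells (500-1,000/well) rested 5 h, then received compounds for 48 h; metabolically active cells were measured by CellTiter-Glo luminescence. Final concentrations spanned up to 46 µM (MIPE, 11-point) or 0.59 nM-46 µM (NPC, 8-point) in primary screens, 11-point in follow-ups.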

[4] = qHTS of pediatric cancer cell lines to identify multiple opportunities for drug repurposing: Confirmatory screen for NB-EBc1 cells (AID 1347115);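 also: cells exposed to compound for 48 h before the viability read; nearly all actives have a fitted effect of over 45% in size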
Summary of the method: as §1

[5] = qHTS of pediatric cancer cell lines to identify multiple opportunities for drug repurposing: Confirmatory screen for SJ-GBM2 cells (AID 1347116); also: nearly all actives have a fitted effect of over 60% in size
Summary of the method: (§2)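 Viability measured as metabolically active cells via CellTiter-Glo luminescence following 48 hours of compound exposure, 11-point dilutions in confirmatory testing. 500-1,000 cells/well plated 5 hours before dosing; controls were DMSO and 2.3 µM bortezomib.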

[6] = qHTS of pediatric cancer cell lines to identify multiple opportunities for drug repurposing: Confirmatory screen for BT-37 cells (AID 1347117); also: nearly all actives have a fitted effect of over 55% in size
Summary of the method: as §1

[7] = qHTS of pediatric cancer cell lines to identify multiple opportunities for drug repurposing: Confirmatory screen for TC32 cells (AID 1347118);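 also: cells exposed to compound for 48 h before the read; nearly all actives have a fitted effect of over 65% in size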
Summary of the method: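 qHTS, TC32, 48 h drug treatment, CellTiter-Glo luminescence as a proxy for metabolically active cells; primary top concentration 46 µM (MIPE 11-pt, NPC 8-pt); confirmatory 11-pt.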

[8] = qHTS of pediatric cancer cell lines to identify multiple opportunities for drug repurposing: Confirmatory screen for LAN-5 cells (AID 1347113); also: nearly all actives have a fitted effect of over 65% in size
Summary of the method: as §1

[9] = qHTS of pediatric cancer cell lines to identify multiple opportunities for drug repurposing: Confirmatory screen for MG 63 (6-TG R) cells (AID 1347119); also: nearly all actives have a fitted effect of over 55% in size
Summary of the method: as §1

[10] = qHTS of pediatric cancer cell lines to identify multiple opportunities for drug repurposing: Confirmatory screen for DAOY cells (AID 1347114); also: nearly all actives have a fitted effect of over 65% in size
Summary of the method: as §2
Potency is read from the fitted curve at half-maximal effect.

SMILES | Potency [1] | Potency [2] | Potency [3] | Potency [4] | Potency [5] | Potency [6] | Potency [7] | Potency [8] | Potency [9] | Potency [10]
Cc1ccccc1-n1c(Cn2cnc3c(N)ncnc32)nc2cccc(C)c2c1=O | inactive | inactive | inactive | inactive | inactive | inactive | inactive |  |  | 
C[C@@H]1CC[C@@]2(OC1)O[C@H]1C[C@H]3[C@@H]4CC=C5C[C@@H](O[C@@H]6O[C@H](CO)[C@@H](O[C@@H]7O[C@@H](C)[C@H](O)[C@@H](O)[C@@H]7O)[C@H](O)[C@@H]6O[C@@H]6O[C@@H](C)[C@H](O)[C@@H](O)[C@@H]6O)CC[C@]5(C)[C@@H]4CC[C@]3(C)[C@@H]1[C@H]2C | 6.57 µM (active) | 2.33 µM (active) | 9.27 µM (active) | 16.5 µM (active) |  | 5.22 µM (active) | 4.14 µM (active) | 4.65 µM (active) | 2.61 µM (active) | 
CC(C)(O)C=CC(=O)[C@](C)(O)[C@H]1[C@H](O)C[C@]2(C)[C@@H]3CC=C4[C@@H](C=C(O)C(=O)C4(C)C)[C@]3(C)C(=O)C[C@@]12C | 5.22 µM (active) | 0.147 µM (active) | 1.31 µM (active) | 3.29 µM (active) | 1.65 µM (active) | 0.827 µM (active) | 0.827 µM (active) | 0.0585 µM (active) | 0.117 µM (active) | 0.165 µM (active)
CC[C@@]1(O)C(=O)OCc2c1cc1n(c2=O)Cc2cc3ccccc3nc2-1 | 0.0465 µM (active) | 0.0293 µM (active) | 0.827 µM (active) | 0.0657 µM (active) | 0.104 µM (active) | 0.0369 µM (active) | 0.0185 µM (active) | 0.0585 µM (active) | 0.0737 µM (active) | 4.65 µM (active)
Cc1[nH]nc2ccc(-c3cncc(OC[C@@H](N)Cc4c[nH]c5ccccc45)c3)cc12 | 1.47 µM (active) | 1.47 µM (active) | 4.14 µM (active) |  |  | 1.65 µM (active) | 2.33 µM (active) | 2.33 µM (active) | 3.29 µM (active) | 
CC(C)(C)C(O)C(Oc1ccc(Cl)cc1)n1cncn1 (configuration not stated) | inactive | inactive | inactive | inactive | inactive | inactive | inactive |  | inactive | inactive
CC=C(C)C(=O)N[C@@H](c1ccccc1)[C@@H](O)C(=O)O[C@H]1C[C@@]2(O)[C@@H](OC(=O)c3ccccc3)[C@@H]3[C@]4(OC(C)=O)CO[C@@H]4C[C@H](O)[C@@]3(C)C(=O)[C@H](OC(C)=O)C(=C1C)C2(C)C | 0.0329 µM (active) | 0.0369 µM (active) |  |  |  | 0.0522 µM (active) |  | inactive | 0.0293 µM (active) | 
CC(=O)[O][Hg][c]1ccccc1 | 1.04 µM (active) | 0.827 µM (active) | 4.65 µM (active) | 5.85 µM (active) | 1.17 µM (active) | 2.33 µM (active) | 0.827 µM (active) | 3.29 µM (active) | 4.14 µM (active) | 
Cc1ccccc1-n1c(Cn2ncc3c(N)ncnc32)nc2cccc(C)c2c1=O | inactive | 1.04 µM (active) | 18.5 µM (active) |  | inactive | 0.293 µM (active) | 1.85 µM (active) | 0.522 µM (active) |  | inactive
O=C(O)CCCOc1ccc(Cl)cc1Cl | inactive | 43.4 µM (active) | inactive | 19.4 µM (active) |  | inactive |  | inactive |  | inactive
C[C@H]1CCCC=CC2C[C@H](O)C[C@@H]2[C@H](O)C=CC(=O)O1 (some centres not stated) | 0.414 µM (active) | 0.104 µM (active) | 0.165 µM (active) | 0.117 µM (active) | 0.208 µM (active) | 0.0928 µM (active) | 0.117 µM (active) | 0.117 µM (active) |  | 
CC(C)[C@]12O[C@@H]1[C@@H]1O[C@]13[C@]1(O[C@H]1C[C@@H]1C4=C(CC[C@@]13C)C(=O)OC4)[C@H]2O | 0.0928 µM (active) | 0.0465 µM (active) | 0.0369 µM (active) |  | 0.0657 µM (active) | 0.0369 µM (active) | 0.0737 µM (active) | 0.147 µM (active) | 0.0329 µM (active) | 0.208 µM (active)
CC1=C(O)C(=O)C=C2C1=CC=C1[C@@]2(C)CC[C@@]2(C)[C@@H]3C[C@](C)(C(=O)O)CC[C@]3(C)CC[C@]12C | 1.31 µM (active) | 1.17 µM (active) | 3.29 µM (active) | 2.61 µM (active) | 2.61 µM (active) | 4.65 µM (active) | 1.31 µM (active) | 1.85 µM (active) | 2.33 µM (active) | 1.65 µM (active)
O=C(Nc1ccncc1)C(=O)c1cn(Cc2ccc(Cl)cc2)c2ccccc12 | 0.414 µM (active) | 0.329 µM (active) |  |  |  | 0.827 µM (active) | 0.233 µM (active) |  | 0.369 µM (active) | 0.293 µM (active)
O=C(N[C@H]1CN2CCC1CC2)c1ccc(Cl)cc1 | 1.65 µM (active) | 1.17 µM (active) | inactive | inactive | 0.585 µM (active) | inactive | 1.65 µM (active) | 23.3 µM (active) |  | inactive
CC=C(C)C(=O)O[C@H]1C(C)=C2[C@@H]3OC(=O)[C@@](C)(O)[C@@]3(O)[C@@H](OC(=O)CCC)C[C@](C)(OC(C)=O)[C@@H]2[C@@H]1OC(=O)CCCCCCC | inactive | inactive |  | inactive |  | inactive | inactive |  | inactive | inactive
COc1cc2cc(c1Cl)N(C)C(=O)C[C@H](OC(=O)C(C)C)[C@]1(C)O[C@H]1[C@H](C)[C@@H]1C[C@@](O)(NC(=O)O1)[C@H](OC)C=CC=C(C)C2 | 0.001 µM (active) | 0.0013 µM (active) | 0.0016 µM (active) |  |  | 0.001 µM (active) | 0.0004 µM (active) | 1.17 µM (active) | 0.001 µM (active) | 0.0037 µM (active)
